In the library only some 3.4% were active in any assay of this set; here they are far more common.
GPR151 activ = activates the human receptor GPR151. actives 1% (n = 650,000). Q8TDV0. PathHunter beta-arrestin GPR151 cells, luminescence. activation, % at 11.2 µM; in the data active = activation above about 4.9%;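 note: 0% = median of compound wells and 100% = cells with positive control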
MITF primary = blocks human microphthalmia-associated transcription factor. AID 1259374. AlphaScreen MITF homodimerization, bead proximity signal. actives 0.91% (n = 650,000). inhibition, % at 2.6 µM. O75030; in the data active = inhibition above about 50%;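 note: 0% = vehicle wells with protein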
Target sequence (O75030 whole entry, looked up): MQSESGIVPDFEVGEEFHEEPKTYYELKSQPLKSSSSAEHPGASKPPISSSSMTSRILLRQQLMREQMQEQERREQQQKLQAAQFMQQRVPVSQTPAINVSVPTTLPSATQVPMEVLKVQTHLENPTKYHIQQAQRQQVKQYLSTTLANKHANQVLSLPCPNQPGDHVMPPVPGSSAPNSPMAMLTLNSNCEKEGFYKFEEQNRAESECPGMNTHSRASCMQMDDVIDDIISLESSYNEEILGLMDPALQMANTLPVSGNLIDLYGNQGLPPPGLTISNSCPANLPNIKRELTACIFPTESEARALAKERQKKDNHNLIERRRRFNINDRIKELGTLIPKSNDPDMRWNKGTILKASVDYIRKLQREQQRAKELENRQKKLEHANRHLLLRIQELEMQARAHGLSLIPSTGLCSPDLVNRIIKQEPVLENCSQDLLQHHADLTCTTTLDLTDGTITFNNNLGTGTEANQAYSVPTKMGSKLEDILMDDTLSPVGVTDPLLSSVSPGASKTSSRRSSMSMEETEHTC
TEAD-YAP inh = TEAD-YAP interaction inhibition; HEK-TIYL cells, TEAD-Gal4/YAP UAS-luciferase luminescence; inhibition, % at 9.12 µM; actives 1.4% (n = 640,000); AID 1259422; in the data active = inhibition above about 32%;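 note: 0% = median of test compound wells and 100% = reference inhibitor wells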
FBW7 activator = activators of human E3 ligase FBW7; AID 1259310; normalized activity (activation), % at 26.1 µM; AlphaScreen FBW7–phospho-cyclin E peptide binding, activator screen; actives 0.13% (n = 650,000); Q969H0; in the data active = normalized activity above about 1.9%;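 note: purified mutant Fbw7 with reduced substrate affinity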
MITF confirm = confirmation of human MITF inhibitors; shares compounds with MITF primary; AlphaScreen MITF homodimerization, biotin/His-MITF beads; inhibition, % at 2.6 µM; actives 16% (n = 4,700);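 active = inhibition above a cutoff derived from the DMSO control wells, cut at about 28% in these data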;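 note: 0% = MITF dimer wells with DMSO only; inhibitors lower the bead chemiluminescence by keeping MITF from dimerizing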
AlphaScreen DR = counter-screen: compounds optically interfering with AlphaScreen; shares compounds with MITF primary; AID 1259373; IC50, µM; AlphaScreen optical interference counterscreen, cell-free; actives 6% (n = 480); call rule not given here
AS interf ctr = counter-screen: compounds optically interfering with AlphaScreen; shares compounds with MITF primary; LysRS AlphaScreen counterscreen, signal interference, triplicate; inhibition, % at 2.6 µM; actives 7.6% (n = 4,700);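 active = inhibition above a cutoff derived from the DMSO control wells, cut at about 30% in these data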
* hit, by the source's call; / = no result shown; ! = not active in a repeat.

SMILES	GPR151 activ	MITF primary	TEAD-YAP inh	FBW7 activator	MITF confirm	AS interf ctr	others
Cc1nn(-c2ccccc2)c(Cl)c1C(=O)NCc1cccnc1	0	4	-2	0	/	/
CN1CCN(CCNC(=O)c2cc3c(Cl)nc4ccccc4c3s2)CC1	0	-9	-9	0	/	/
Fc1cccc(CN2CCN(Cc3ccc4ccccc4c3)CC2)c1	0	72*	1	0	10	21
Cc1ccc(OCCN)c(Br)c1	1	3	-1	0	/	/
COc1cccc(CN(CCCN(C)C)C(=O)Nc2ccc(-c3cn[nH]c3)cc2OC)c1	1	-10	-12	0	/	/
O=C(Nc1cccc(O)c1)/C(=C/c1ccc([N+](=O)[O-])cc1)NC(=O)c1ccccc1	0	52*	6	0	-9	-2
Nc1nonc1NC(=O)N/N=C\c1ccc([N+](=O)[O-])cc1	0	-8	11	0	/	/
O=C(COc1ccccc1)Nc1ccc(NC(=O)c2cccs2)cc1	1	51*	-1	0	-16	1
CC1(C2CC2)NC(=O)N(CC(=O)Nc2ccc(S(=O)(=O)N3CCCCC3)cc2)C1=O (stereo not drawn)	-1	62*	0	1	5	11
O=C(CSc1nc2c(c(=O)n1-c1ccc(F)cc1)SCC2)N1CCCCCC1	-1	1	4	0	/	/
CN(C)/C=C/C=C/C=C/C(=O)c1ccc(C(=O)/C=C/C=C/C=C/N(C)C)cc1	-1	84*	4	0	68*	10
Clc1nc(NCc2ccccc2)c2ncn(-c3ccsc3)c2n1	4	-4	-14	0	/	/
CCOC(=O)C1CCCN(Cc2cccc(Br)c2)C1 (stereo not drawn)	2	53*	-6	1	35*	6	AlphaScreen DR=>6.5
N#Cc1c(SCC(=O)O)nc2c(c1-c1ccco1)CCC2	1	60*	-6	-1	72*	20	AlphaScreen DR=>6.9
CCOC(=O)N1CCN(Cc2cccc3ccccc23)CC1	0	-21	0	1	/	/
O=C1[C@@H]2CCCN2C(=O)[C@H]2CN(Cc3cnn(-c4ccccc4Cl)c3)CCN12	0	3	-2	0	/	/
CC(NC(=O)CCc1nnc(CCC2CCCCC2)o1)c1ccncn1 (stereo not drawn)	0	74*	-7	0	-1	9
COc1ccc(-c2nc3cc(N)ccc3o2)cc1Br	-1	-7	-19	0	/	/
CN(C)CC(C)(C)CNCC(O)COCc1ccccc1F (stereo not drawn)	0	78*	-4	0	0	-5
CC(=O)c1cccc(-c2cncc(C(=O)NCCO)c2)c1	-2	-14	-13	0	/	/
CN(C)CCS(=O)c1cc(-c2cn[nH]c2)ccc1NC(=O)[C@H]1Cc2cc(F)ccc2CN1 (stereo partly drawn)	0	56*!	1	0	72*	4	AlphaScreen DR=>6.5
CCSc1nnc(NC(=O)c2cc(S(=O)(=O)N3CCCCC3)ccc2Cl)s1	-1	57*	-7	0	12	16
FC(F)(F)c1ccccc1CN1CCOCC1	0	77*	8	0	3	-1
COc1cccc(CN2CCN(Cc3cccc(Oc4ccccc4)c3)CC2)c1OC	0	74*	-7	0	5	3
O=C(CNCCCN1CCOCC1)Nc1ccc(N2CCCC2)cc1	0	54*	-5	0	4	19
SMILES	GPR151 activ	MITF primary	TEAD-YAP inh	FBW7 activator	MITF confirm	AS interf ctr	others
NC1=NC(=O)/C(=C\c2ccc(-c3cccc(Cl)c3)o2)S1	1	15	-4	0	/	/
O=C(O)c1ccc2c(c1)C1C=CCC1C(c1ccc(F)cc1)N2 (stereo not drawn)	2	30	0	-1	/	/
CN(C)CCCN(CCCN(C)C)Cc1ccc(F)c(Br)c1	1	53*	4	0	-13	-4
COC(=O)c1sc(N2C(=O)C(O)=C(C(=O)c3cccs3)C2c2ccc(Br)cc2)nc1C (stereo not drawn)	0	8	-2	0	/	/
Cc1ccn(CCC(=O)NCC2Cc3cccc(-c4ccc(S(C)(=O)=O)cc4)c3O2)n1 (stereo not drawn)	0	7	0	0	/	/
CC(=O)NC1(c2ccccc2F)CCN(C(=O)CCC(=O)O)CC1	-1	77*	3	0	4	16
N#Cc1c(N)nc(SCC(N)=O)c(C#N)c1-c1ccccc1Cl	2	85*	-12	0	3	5
CCOc1ccc(CN2CCN(Cc3cc(OC)c(O)c(OC)c3)CC2)cc1	3	56*	-14	0	2	8
CCCCOC(=O)c1ccc(NC(=O)CN(C)C2CCN(C)CC2)cc1	-1	58*	-27	0	10	17
Cc1cccc(NC(=O)CCN2C(=O)c3ccccc3C2=O)c1	0	20	8	0	/	/
Cc1ccc(Cl)cc1NC(=O)CSc1nnc(C(C)C)n1C	-1	-12	24	0	/	/
CC(=O)Nc1ccc(NC(=O)c2cccc(I)c2)cc1	-1	19	-6	0	/	/
CCN(CC)c1ccc(-c2nnc3c(n2)c(=O)n(C)c(=O)n3C)cc1	0	-6	-7	0	/	/
CC1CCCC(NC(=O)COC(=O)c2ccccc2O)C1C (stereo not drawn)	0	-10	-1	0	/	/
COc1ccc(CN2CCN(Cc3ccccc3F)CC2)cc1OCc1ccccc1	-1	80*	-7	0	2	2
Cc1cc(-c2nnc(SCc3cccnc3)o2)no1	2	8	-1	0	/	/
OCCN1CCN(Cc2ccc(O)cc2)CC1	0	86*	-3	0	4	11
C=CCN1C(=O)S/C(=C/C=C/c2ccc(OC)cc2)C1=O	2	2	-38	0	/	/
Cc1nccn1CCOc1ccc(Cl)cc1	-1	63*	-18	0	18	-7
N#CC1=C(N)Oc2n[nH]c(-c3ccccn3)c2C1c1ccc([N+](=O)[O-])s1 (stereo not drawn)	-2	107*	9	-1	117*	100*
O=C(Cc1ccc(N2CCC(NCCn3ccnc3)CC2)cc1)N1CCCC1	0	1	-9	0	/	/
Cc1cccc(NC2(C(F)(F)F)N=C3SCCN3C2=O)n1 (stereo not drawn)	-1	80*	-7	0	8	10
NC(=O)c1cc(F)ccc1Nc1ccnc(Nc2ccc(N3CCOCC3)cc2)c1	4	17	18	0	/	/
O=C(NCc1ccco1)c1ccc(CS(=O)c2ccc(Br)cc2)o1 (stereo not drawn)	1	77*	-1	0	-11	-2
CCc1ccc(-c2cc(C(=O)Nc3cc(C(=O)OC)cc(C(=O)OC)c3)c3ccccc3n2)cc1	-1	53*	4	0	3	10

Source: PubChem (The Scripps Research Institute Molecular Screening Center)
